Experimental data taken from the supplement of paper PMC10338343.
± gives the standard deviation.

Test system: EfPiwi piRISC loaded with L1MC piRNA (26 nt)
Test: pre-steady-state target cleavage rate (min^-1); auxiliary factor: 500 nM Ephydatia muelleri Gtsf1; guide: L1MC piRNA 5'p-UAACUAAAUACUAUGCAAGCUGUAGG; MIWI and MILI are mouse PIWI proteins and EfPiwi is from a freshwater sponge; tags in brackets are library labels; higher = faster piRNA-guided slicing of the target
Outline: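 Sequencing of uncleaved targets, normalised to depth and to weakly complementary targets, was the readout of this Cleave-'n-Seq assay. A transcribed, DNA-blocked target RNA library (0.1 nM) was mixed with 1 nM active affinity-purified piRISC carrying one synthetic guide, with or without 500 nM GTSF1 partner protein, in HEPES–potassium acetate buffer at 33 °C for 0–8 or 0–960 min. Three trials were pooled, k3 was capped at 0.0001 min^-1, and a burst-and-steady-state fit gave the pre-steady-state cleavage rate.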

Sequence	pre-steady-state target cleavage rate
UCCUGCUACAGCUUGCUUAGUAUUUAGUUA	0.0201 ± 0.0068
UCCUCGUACAGCAUGCAUAGUAUUUAGUUA	0.0515 ± 0.013
UCCUCCUUCAGCUUGCAAAGUAUUUAGUUA	0.0828 ± 0.021
UCCUGGAACAUGCUUGCAUAGUAUUUAGUUA	0.0178 ± 0.0057
UCCUGGAUCUGCAUGCAUAGUAUUUAGUUA	0.0798 ± 0.021
UCCUGGAUGUGGUUGCAUAGUAUUUAGUUA	0.00426 ± 0.0039
UCCUGCUACAGCAUGCUUAGUAUUUAGUUA	0.0122 ± 0.0038
UCCUGGAUGAGCAUGCAUAGUAUAUAGUUA	0.00333 ± 0.0032
UCCUGGAACAGGUUGCAUAGUAUUUAGUAA	0.00828 ± 0.0031
UCCUGGAUCAGCUUGCGAUAGUAUUUAGUUA	0.00281 ± 0.0027
UCCUGGAUGUCCUUGCAUAGUAUUUAGCUUA	0.0051 ± 0.0028
UCCUGGAUGUCGAACGUUAGUAUCUAGUUA	< 0.0001
UCCUGGUACAGCUUGGAUAGUAUUUAGAAA	0.00277 ± 0.0022
UCCUGGAACAGCUUGCUAAGUAUUUAGUUA	0.00374 ± 0.0032
UCCUGGAACAGCUUGUCAUAGUAUUUAGUUA	0.0277 ± 0.0088
UCCUGGAUGUCGAACGUAUCUAUUUUCUUA	< 0.0001
UCCUGGUACAGCUUGCAUAGUAUUAAGAUA	0.0058 ± 0.0028
UCCUGGAAGAGCUUGCAUAGUAUUAAGUUA	0.00519 ± 0.0018
UCCUGGAACAGCUUGCAUAGUAUUUAGUUU [g2:g23:cont:t1U]	0.0156 ± 0.0055
UCCUGGAUGUCGAACGUAAGUAUUUAGUGA	< 0.0001

Sequence	pre-steady-state target cleavage rate
UCCUGGUUCAGCUUGGAUAGUAUUUAGUUA	0.00792 ± 0.0035
UCCUGGAUGUCGAACGUAAGUAUUUAAUUA	< 0.0001
UCCUGCUACAGCUUCCAUAGUAUUUUCAAA	0.0032 ± 0.0021
UCCUGGAUGUCGAACGUUACUAUUUAGUUA	< 0.0001
UCCUGCUACAGCUUGCAUACUAUUUAGAUA	0.00382 ± 0.002
UCCUGGAUGUCGAACGUAUCUAGUUUAGUUA	< 0.0001
UCCUGGAACAGCUUGCAUAGUAGUUUAGUUA	0.0047 ± 0.0024
UCCUGGAUGUCGAACGAUAGUCAUUUAGUUA	< 0.0001
UCCUGGUACAGGUAGCAUAGUAUUUAGUUA	0.00853 ± 0.0036
UCCUGGAACAGCUUGCAUAGUAUUUAGAUA	0.00437 ± 0.0016
UCCUGGAUGUCGAACGUAUCUAUUAUAGUUA	< 0.0001
UCCUGGAUGUCGAACCAUUGUAUUUAGUAA	< 0.0001
UCCUGGAUGUGCUAUGCAUAGUAUUUAGUUA	0.0103 ± 0.0036
UCCUGCUACACCUUGCAUAGUAUUUUCAAA	0.00244 ± 0.0022
UCCUGGAUGUCGAACGAUACGUAUUUAGUUA	< 0.0001
UCCUGGAUGUCGAAGGAUACUAUUUAGUUA	< 0.0001
UCCUGCUACUGCUUGCAUAGUAAUUAGUUA	0.00587 ± 0.0019
UCCUGCUACAGCUUCGAUAGUAUUUAGUAA	0.00315 ± 0.0026
UCCUGCUACAGCUUGCAUAGUAUUGUAGUUA	0.00279 ± 0.0016
UCCUGGAUGAGCUUGCUUAGUAAUUAGUUA	0.00425 ± 0.0027
